Values joined by “and” are separate entries in the source; they are usually repeats but may differ in a detail not shown here. Equal entries are not always repeated. The whole screen tested about 5,500 compounds, of which about 2,000 (36%) were called active. Inconclusive results (about 18%) are left out. Rule as the data show it: active = normalized growth mostly below about 0.91 (no sharp cut-off); inconclusive = no clear call, values can overlap the other calls; inactive = mostly above about 0.92. The list shows a part of the results.
Test: chemical genetic growth profiling, strain panel (AID 1159580);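 also: tested at 20 µM; growth read once vehicle control cultures reached saturation at 30 °C; 1 = growth at the plate median or of vehicle wells; lower values mean less growth of the strain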
Details: S. cerevisiae deletion strains, growth OD

Measured: normalized growth

CC[C@H](/C=C/C(C)C1CCC2C3CCC4=CC(=O)CC[C@]4(C)C3CC[C@]12C)C(C)C (some centres not stated)
inactive: locus YBR021W, strain FUR4, stronger effect = lower value 1.01 | locus YBR229C, strain ROT2, stronger effect = lower value 1 | locus YCL029C, strain bik1, stronger effect = lower value 1.02 | locus YDL035C, strain GPR1, stronger effect = lower value 1.02 | locus YDL074C, strain BRE1, stronger effect = lower value 1.02 | locus YDL101C, strain DUN1, stronger effect = lower value 1.01 | locus YDL134C, strain PPH21, stronger effect = lower value 1.03 | locus YDL185W, strain tfp1, stronger effect = lower value 1.01 | locus YDL192W, strain arf1, stronger effect = lower value 1 | locus YDR101C, strain arx1, stronger effect = lower value 1.01 | locus YDR162C, strain NBP2, stronger effect = lower value 1.03 | locus YDR318W, strain mcm21, stronger effect = lower value 1 | locus YDR388W, stronger effect = lower value 1.01 | locus YDR502C, strain sam2, stronger effect = lower value 1.02 | locus YEL061C, strain CIN8, stronger effect = lower value 1 | locus YER110C, stronger effect = lower value 1 | locus YER155C, strain BEM2, stronger effect = lower value 1.01 | locus YER167W, strain BCK2, stronger effect = lower value 1.02 | locus YGL078C, strain dbp3, stronger effect = lower value 1.01 | locus YGL086W, strain mad1, stronger effect = lower value 0.997 | locus YGL248W, strain PDE1, stronger effect = lower value 1.02 | locus YGR078C, strain PAC10, stronger effect = lower value 1.03 | locus YGR135W, strain pre9, stronger effect = lower value 1 | locus YGR252W, strain gcn5, stronger effect = lower value 1.01 | locus YHR030C, strain SLT2, stronger effect = lower value 1.01 and 1.1 | locus YHR079C, strain IRE1 (second series), stronger effect = lower value 0.991 | locus YHR079C, strain IRE1, stronger effect = lower value 1.07 | locus YHR094C, strain hxt1, stronger effect = lower value 0.99 | locus YHR129C, strain ARP1, stronger effect = lower value 1.01 | locus YHR200W, strain rpn10, stronger effect = lower value 1 | locus YIL066C, strain RNR3, stronger effect = lower value 1.03 | locus YIL073C, strain SPO22, stronger effect = lower value 1.05 | locus YIL125W, strain kgd1, stronger effect = lower value 1.01 | locus YIR030C, strain dcg1, stronger effect = lower value 1 | locus YJL095W, strain BCK1, stronger effect = lower value 1.02 and 1.05 | locus YJL134W, strain LCB3, stronger effect = lower value 1.01 | locus YJL168C, strain set2, stronger effect = lower value 1 | locus YJL187C, strain SWE1 (second series), stronger effect = lower value 1.02 | locus YJR043C, strain POL32, stronger effect = lower value 1.03 | locus YJR066W, strain TOR1, stronger effect = lower value 0.985 | locus YJR075W, strain HOC1, stronger effect = lower value 1.02 | locus YKL009W, strain mrt4, stronger effect = lower value 1.04 | locus YKL068W, stronger effect = lower value 1.01 | locus YKL085W, strain MDH1 (second series), stronger effect = lower value 1.01 | locus YKL085W, strain MDH1, stronger effect = lower value 1.01 | locus YKL190W, strain CNB1, stronger effect = lower value 1.01 | locus YKR001C, strain vps1, stronger effect = lower value 1.02 | locus YLR039C, strain RIC1, stronger effect = lower value 1.07 | locus YLR058C, strain SHM2, stronger effect = lower value 1.01 | locus YLR102C, strain apc9, stronger effect = lower value 0.999 | locus YLR113W, strain HOG1, stronger effect = lower value 1.04 | locus YLR262C, strain YPT6, stronger effect = lower value 1.06 | locus YLR268W, strain sec22, stronger effect = lower value 1.02 | locus YLR330W, strain CHS5, stronger effect = lower value 1.01 | locus YLR342W, strain FKS1 (second series), stronger effect = lower value 0.996 | locus YLR371W, strain rom2, stronger effect = lower value 1.02 | locus YLR418C, strain cdc73, stronger effect = lower value 1.01 | locus YML016C, strain PPZ1, stronger effect = lower value 1 | locus YML032C, strain rad52, stronger effect = lower value 1.01 | locus YML124C, strain tub3, stronger effect = lower value 1 | locus YMR078C, strain ctf18, stronger effect = lower value 1 | locus YMR223W, strain ubp8, stronger effect = lower value 1.01 | locus YMR263W, strain SAP30, stronger effect = lower value 1.01 | locus YMR307W, strain GAS1, stronger effect = lower value 1.04 | locus YNL067W, strain RPL9B, stronger effect = lower value 1.02 | locus YNL153C, strain GIM3, stronger effect = lower value 1.01 | locus YNL183C, strain NPR1, stronger effect = lower value 0.996 | locus YNL233W, strain BNI4, stronger effect = lower value 1.02 | locus YNL250W, strain rad50, stronger effect = lower value 1 | locus YNL271C, strain bni1, stronger effect = lower value 1.01 | locus YNL298W, strain CLA4, stronger effect = lower value 1 | locus YNL307C, strain MCK1, stronger effect = lower value 1.01 | locus YNL322C, strain KRE1, stronger effect = lower value 1.02 | locus YNR052C, strain pop2, stronger effect = lower value 1.01 | locus YOL006C, strain TOP1, stronger effect = lower value 1.13 | locus YOL012C, strain htz1 1.25 | locus YOL147C, strain pex11, stronger effect = lower value 1 | locus YOR061W, strain CKA2, stronger effect = lower value 1.01 | locus YOR069W, strain VPS5, stronger effect = lower value 1.01 | locus YOR136W, strain idh2, stronger effect = lower value 1 | locus YOR144C, strain elg1, stronger effect = lower value 0.994 | locus YOR184W, strain ser1, stronger effect = lower value 0.999 | locus YOR231W, strain MKK1, stronger effect = lower value 1.08 | locus YOR316C, strain cot1, stronger effect = lower value 1 | locus YPL055C, strain LGE1, stronger effect = lower value 1.04 | locus YPL241C, strain CIN2, stronger effect = lower value 1.01 | locus YPL256C, strain CLN2, stronger effect = lower value 1.03 | locus YPR119W, strain clb2, stronger effect = lower value 1 | locus YPR141C, strain kar3, stronger effect = lower value 1.01 | locus YPR163C, strain tif3, stronger effect = lower value 1.01 | locus YPR167C, strain met16, stronger effect = lower value 1.03 | strain wtn01, stronger effect = lower value 0.992

— PubChem BioAssay AID1159580 (chemical genetic matrix, 2015)
